# hgDAF12 agonist: hgDAF-12 agonism, primary luciferase screen; activation, % at 6.8 µM; HEK293 GAL4-hgDAF12 UAS-luciferase reporter, agonist luminescence; normalized to butyrate control; actives 1.8% (n = 370,000);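 active means activation above a cutoff set at the mean of all screened compounds plus 3 SD, cut at about 10% in these data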;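 further: 0% = DMSO wells and 100% = sodium butyrate wells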
# DAX1 inh-1: NR0B1 (DAX1) inhibition | HEK293 Gal4-DAX1 luciferase reporter, luminescence | actives 0.99% (n = 340,000) | P51843 | inhibition, % at 6.75 µM;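 active means inhibition above the mean over all tested compounds plus 3 SD, cut at about 4.2% in these data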;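 further: 0% = DAX1-transfected cells with DMSO and 100% = empty-vector control cells with DMSO; inhibition shows as a rise in luminescence from relieved DAX1 repression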
# Target sequence (P51843 207-470 limits assumed): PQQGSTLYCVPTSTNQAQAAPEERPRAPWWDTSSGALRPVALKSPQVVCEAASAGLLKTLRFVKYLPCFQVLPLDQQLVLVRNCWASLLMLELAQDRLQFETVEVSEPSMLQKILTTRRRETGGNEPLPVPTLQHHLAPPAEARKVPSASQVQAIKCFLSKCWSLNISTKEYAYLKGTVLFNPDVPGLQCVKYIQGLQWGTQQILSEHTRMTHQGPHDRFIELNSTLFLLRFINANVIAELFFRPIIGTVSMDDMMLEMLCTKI
# DAX1 inh-2: inhibitors of DAX1 repression of SF-1 activated StAR promoter; HEK293T StAR-luciferase reporter, SF-1/DAX-1 repression relief; inhibition, % at 6.8 µM; actives 1.1% (n = 370,000);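 active means inhibition above the mean over all tested compounds plus 3 SD, cut at about 3.6% in these data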;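 further: 0% = DAX-1 cells with DMSO and 100% = cells lacking DAX-1 with DMSO; higher inhibition means more luminescence from relief of DAX-1 repression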
# ssDAF12 agonist: S. stercoralis DAF-12 activation, primary screen. HEK293 ssDAF-12/GRIP1 lit1-tk-luc reporter, luminescence; % of 3 µM dafachronic acid response. activation, % at 6.8 µM. actives 1% (n = 370,000). AID 652126;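 active means activation above the mean over all tested compounds plus 3 SD, cut at about 0.9% in these data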;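 further: 0% = DMSO-only wells and 100% = 3 µM delta7-dafachronic acid wells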
# hcDAF12 agonist: H. contortus DAF-12 activation, primary screen | HEK293 hcDAF-12 lit1-tk-luc reporter, luminescence; 0% DMSO, 100% Δ7-dafachronic acid | activation, % at 6.8 µM | actives 1.4% (n = 370,000) | AID 652067;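 active means activation above the mean of all tested compounds plus 3 SD, cut at about 5.5% in these data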;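 further: 100% = response to 3 µM Δ7-dafachronic acid high control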
# LXRb hcDAF ctr: counter-screen for hcDAF-12 agonists: agonists of human LXR-beta. shares compounds with hcDAF12 agonist. HEK293 Gal4-LXR tk-luc reporter, luminescence, 24 h; normalized: DMSO 0%, positive control 100%. activation, % at 6.8 µM. 3,400 tested, under 10 active. AID 743027;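 active means mean percent activation of the reporter above a cutoff set as the average over tested compounds plus their standard deviation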
# hcDAF12 ag: hcDAF-12 agonism, confirmation assay; shares compounds with hcDAF12 agonist; HEK293 hcDAF-12 lit1-tk-luc reporter, luminescence; % of Δ7-dafachronic acid response; activation, % at 6.8 µM; actives 61% (n = 3,400);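 active means mean activation across triplicate tests above the threshold derived from the earlier primary screen, cut at about 5.5% in these data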;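 further: 0% = DMSO only wells and 100% = 3 µM Δ7-dafachronic acid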
# The depositor's hits bear a star; . = not tested or not shown. An excerpt weighted towards active compounds, which were near 4.1% of everything screened.
SMILES,hgDAF12 agonist,DAX1 inh-1,DAX1 inh-2,ssDAF12 agonist,hcDAF12 agonist,LXRb hcDAF ctr,hcDAF12 ag
COc1ccccc1-c1nc(-c2ccccn2)no1,7.8,-3.2,2.8,-0.3,8.6*,1.0,10.3*
CCOc1ccc(-c2csc(NC(=O)CSCC(=O)O)n2)c2ccccc12,-1.6,-0.8,-0.6,-1.0,-1.2,.,.
CCCCNC(=O)C[C@H]1C[C@@]2(C(=O)OC)C(=C[C@H](C(C)C)O[C@@H]2C2CC2)N(CCc2ccc(OC)c(OC)c2)C1=O,0.5,.,-0.1,-1.0,-0.1,.,.
COC(=O)/C=C(\C)N=Nc1c(O)[nH]c2ccccc12,1.4,1.3,0.2,0.4,7.3*,-0.1,6.8*
O=C(Nc1ccccc1)Nc1cccc(Cl)c1Cl,6.3,3.1,0.1,-0.8,7.3*,0.3,2.4
CC(=O)Nc1ccc(Oc2cnc3ccccc3n2)cc1,3.7,-0.6,-0.7,-1.3,-1.0,.,.
C(=NOCCc1ccccc1)c1ccccn1,7.4,2.5,2.2,-0.3,0.3,.,.
CCS(=O)(=O)N1CCN(Cc2c[nH]c3ccccc23)CC1,8.9,-0.6,0.8,-0.5,7.4*,-0.3,3.4
CC(C)N1CCCCC(NC(=O)c2cccc(F)c2)C1=O (stereo not given),1.9,.,-0.2,-1.6,0.2,.,.
Clc1ccc2oc(-c3ccccn3)nc2c1,10.2,2.0,2.0,1.8*,7.6*,1.2,9.0*
O=C(OCC(=O)c1c[nH]c2ccccc12)C1=COCCO1,9.3,1.5,2.8,1.0*,7.2*,0.9,9.9*
Oc1[nH]c2ccccc2c1N=Nc1cccc(Cl)c1,9.0,0.6,0.9,1.2*,8.9*,1.0,13.3*
CC[C@@]1(C(=O)OC)N[C@H](CN(C)C(=O)Nc2ccc(F)cc2)[C@@H]2C(=O)N(Cc3ccccc3)C(=O)[C@@H]21,1.2,-0.7,-0.4,-0.1,0.0,.,.
CCN(CCOC(=O)Nc1ccc(Cl)cc1)C(=O)Nc1ccc(Cl)cc1,4.0,.,1.0,-1.4,-0.3,.,.
O=C(O)C(Cc1c[nH]c2ccccc12)N1Cc2ccccc2C1=O (stereo not given),7.9,3.8,1.2,3.0*,6.9*,0.5,8.0*
O=c1[nH]c(/C=C2\C=Nc3ccccc32)c(O)n1Cc1ccccc1F,1.9,-1.6,-0.7,-1.5,1.5,.,.
C/C(=N\NC(=O)c1ccccc1O)C1C(=O)c2ccccc2C1=O,10.3,1.5,2.5,-0.1,6.9*,0.4,2.8
CCOc1ccc(NC(=O)c2[nH]c(C)c(C(C)=O)c2C)cc1,0.8,-0.2,0.0,-0.8,-1.4,.,.
CCN(CC)CCN1C(=O)c2cccc3cc(N)cc(c23)C1=O,-0.1,-1.5,-0.3,-0.1,7.6*,-0.3,4.8
CCOC1=CC2=C(C(=O)C(Cl)=CC2=O)[C@@H]2CN(S(=O)(=O)c3ccc(C)cc3)[C@@H](c3ccccc3)[C@H]12,-1.2,.,-0.8,-1.4,-1.7,.,.
Cc1ccc(C(=O)NCCN(C)C)c(C)c1,0.3,0.5,0.0,-1.0,-2.2,.,.
Cc1ccccc1N=C1NN=C(c2ccccc2F)CS1,13.4*,2.4,3.0,0.9,9.4*,1.2,10.7*
Cc1noc(C)c1COc1cccc(C(=O)Nc2ccc(Br)cc2F)c1,0.7,-1.8,-2.9,-1.5,-2.6,.,.
COc1ccc(OCc2cc(C(=O)N3CCCC(CO)C3)no2)c2ccccc12 (stereo not given),9.8,0.7,3.1,1.4*,7.8*,0.8,9.5*
OCC1CCCN(C(=S)Nc2ccc(OC(F)F)cc2)C1 (stereo not given),3.7,0.7,1.0,-0.5,10.7*,0.1,0.3
SMILES,hgDAF12 agonist,DAX1 inh-1,DAX1 inh-2,ssDAF12 agonist,hcDAF12 agonist,LXRb hcDAF ctr,hcDAF12 ag
COc1ccc(-n2nnc3c(=O)n(CC(=O)N4CCCc5ccccc54)cnc32)cc1,-2.0,-0.5,-1.0,-0.5,0.9,.,.
CC(C)n1c2ccccc2c2cc([N+](=O)[O-])ccc21,-0.8,1.6,-0.3,-1.6,-1.8,.,.
COc1ccc(NS(=O)(=O)c2cccc(C(=O)NCC(c3ccc(OC)cc3)N3CCCCC3)c2)cc1 (stereo not given),-2.5,0.3,2.4,-1.3,-0.4,.,.
CCCCN(C)c1c2c(nc3ncnn13)CCCC2,-3.8,.,-1.1,-0.6,-0.8,.,.
Cc1ccc(Cl)cc1N1CCN(C(=O)c2cc3c(=O)n(C)c4ccccc4c3n2C)CC1,-1.2,-0.6,-0.4,-0.5,-2.4,.,.
CN(C)c1nc(C(=O)Nc2ccccc2)nc(N(C)C)n1,1.0,0.6,0.1,-1.1,6.7*,-0.3,1.3
CCc1nc2oc3ccccc3c(=O)c2c(=O)n1-c1ccc(C)cc1,11.2*,.,2.6,4.0*,11.6*,1.2,13.8*
CC1(C)CC(=O)N(CC(=O)NCc2ccccc2)c2ccccc2S1(=O)=O,1.1,-0.4,-0.1,-1.5,13.7*,-0.3,0.6
CSc1nc(O)c(/C=C2\C=Nc3ccccc32)[nH]1,10.3,1.1,1.1,0.3,12.1*,0.2,10.5*
Cc1cccc(OCC(=O)Nc2ccc3c(c2)nc(CCN2CCC(C)CC2)n3C)c1,-3.3,-0.3,-0.3,-1.4,1.2,.,.
COc1ccc(NC(=O)/C=C/c2ccccc2)cn1,11.9*,0.6,2.2,-0.6,8.5*,1.0,6.5*
ClCCn1cnc2c(SCc3ccccc3Cl)ncnc21,-1.9,-3.6,-3.2,-0.8,-1.3,.,.
COc1cccc(-n2c(Cc3cc(=O)[nH]c(=O)[nH]3)nnc2SCC(=O)N2CCCCC2)c1,-0.8,1.2,-0.7,0.5,8.3*,-0.2,3.9
Cc1cc(C)cc(N(CC(=O)NC2CCC(C)CC2)S(=O)(=O)c2ccccc2)c1 (stereo not given),8.0,.,1.2,-1.2,1.1,.,.
Cc1cccc(C)c1NC(=O)CNC(=O)CNC(=O)c1ccc2c(c1)OCO2,1.1,-0.2,0.6,-0.6,1.0,.,.
O=C(N/N=C/c1c[nH]c2ccccc12)c1cccc([N+](=O)[O-])c1,2.4,-0.4,-0.6,0.4,10.2*,0.1,6.7*
COc1cccc2sc(Nc3nnc(-c4ccc(F)cc4)o3)nc12,3.7,-0.1,-0.5,0.2,7.8*,0.3,4.1
CCOC(=O)c1sc(NC(=O)c2ccc3nc[nH]c3c2)nc1C,4.1,0.1,0.2,-0.5,0.3,.,.
OCCNC(=S)NCCc1ccccc1,-0.7,1.2,0.2,-1.6,-1.0,.,.
COc1ccccc1C(=O)Nc1ccc2ccccc2c1,13.8*,3.4,1.3,1.6*,20.3*,0.9,12.1*
O=C1/C(=C/c2cccc(F)c2)CSc2sccc21,-2.7,0.1,-0.7,-1.6,-2.0,.,.
O=C(Nc1cccc([N+](=O)[O-])c1)c1ccncc1,-1.7,0.4,0.4,-1.1,-1.8,.,.

# Screens from PubChem BioAssay.
